CYP2C19 act: human CYP2C19 activators, primary screen, biochemical, luminescence. Cytochrome P450 2C19 (Homo sapiens), P33261. recombinant CYP2C19, luciferin-H EGE luminescence; stronger effect = higher value; 0 = fully inhibited enzyme, 1 = untreated enzyme. activation factor at 5 µM. 96,000 tested, under 10 active;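 active means activation factor of at least 2 at 5 µM in the primary screen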;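 further: 0 = wells with 2.5 mM tranylcypromine and 1 = vehicle-only wells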
CYP2C19 inhib: blockers of cytochrome P450 2C19 activity – biochemical, luminescence, ADME assay, primary screen; P33261; CYP2C19 Supersomes, luciferin-H EGE luminescence, 30 min; inhibition, % at 5 µM; 96,000 tested, 21% active; AID 778, 2007;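 active means CYP2C19 inhibition above a set limit at 5 µM in the primary screen, cut at about 50% in these data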;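 further: plate controls were negative control wells for no effect and 2.5 mM tranylcypromine positive control for full effect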
CYP2C9 inh: blockers of cytochrome P450 2C9 activity – biochemical, luminescence, ADME assay, primary screen; 96,000 tested, 20% active; P11712; CYP2C9 Supersomes, luciferin-H conversion; inhibition, % at 5 µM;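 active means blocking of liver enzyme CYP2C9 beyond about 50% at 5 µM, limit read from the data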
CYP2C9 act: human CYP2C9 activators, primary screen, biochemical, luminescence; Cytochrome P450 2C9 (Homo sapiens), P11712; 96,000 tested, 1.4% active; recombinant CYP2C9, luciferin-H conversion; stronger effect = higher value; factor 1 = untreated enzyme, 0 = blocked; activation factor at 5 µM; AID 1024, 2008;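 active means activation factor of 2 or more for CYP2C9 at a 5 µM dose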;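 further: 0 = sulfaphenazole-blocked wells and 1 = vehicle-only wells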
Cav3 T inh: Cav3.2 calcium influx blockers – cell-based, Fluo-4 calcium fluorescence, FDSS, MLSMR library, primary screen; Voltage-dependent T-type calcium channel subunit alpha-1H (Homo sapiens), O95180; Cav3.2-expressing cells; stronger effect = lower value; 100,000 tested, 4% active; AID 449739, 2010; B-score at 10 µM;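 active means single-dose well whose peak fluorescence ratio is a statistical outlier from its plate by either plate-standardised score or position-corrected B-score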
* = called active by the depositor. Compounds with a hit are over-represented: about 27% of the library has one in this group of screens.

How did Clc1ccccc1OCc1nn2c(-c3ccncc3)nnc2s1 do in these assays?
CYP2C19 act: 0; CYP2C19 inhib: 100*; CYP2C9 inh: 80*; CYP2C9 act: 0.2; Cav3 T inh: 0.32

How did COc1cccc(/C=N/n2c(N)nc3ccccc32)c1OC do in these assays?
CYP2C19 act: 0.7; CYP2C19 inhib: 31; CYP2C9 inh: 19; CYP2C9 act: 0.8; Cav3 T inh: -0.58

Results for CNC(=S)N1CCN(c2ccc(OC)cc2)CC1 ?
CYP2C19 act: 0.3; CYP2C19 inhib: 70*; CYP2C9 inh: 15; CYP2C9 act: 0.8; Cav3 T inh: 1

What do the screens show for `CCOC(=O)c1cnn(-c2ncnc3c2cnn3Cc2ccccc2)c1N`?
Cav3 T inh: 2.1

How did CCOC(=O)N1CCN(CC(=O)c2c[nH]c3ccc(F)cc23)CC1 do in these assays?
CYP2C19 act: 0.5; CYP2C19 inhib: 46; CYP2C9 inh: 51*; CYP2C9 act: 0.5

What do the screens show for `COc1cc(C2NC(=O)NC(C)=C2C(=O)OCC2CCCO2)ccc1O` (centres undefined)?
CYP2C19 act: 0.9; CYP2C19 inhib: 9; CYP2C9 inh: -5; CYP2C9 act: 1; Cav3 T inh: 0.5

How did O=C(COc1ccc([N+](=O)[O-])cc1)NN=C1CCCC1 do in these assays?
CYP2C19 act: 0.8; CYP2C19 inhib: 18; CYP2C9 inh: 10; CYP2C9 act: 0.9; Cav3 T inh: -0.86

How did CCNC(=O)CC1C(=O)N(c2ccc(F)cc2)C(=O)N1Cc1ccccn1 (centres undefined) do in these assays?
CYP2C19 act: 0.9; CYP2C19 inhib: 6; CYP2C9 inh: 17; CYP2C9 act: 0.8; Cav3 T inh: -1

What do the screens show for `O=C(Nc1ccccc1)C1=C[C@@H](c2ccc(C(F)(F)F)cc2)C[C@@H](OCCCCO)O1`?
Cav3 T inh: -1.3

What do the screens show for `Cc1ccccc1-n1c(Cn2c(=O)sc3ccccc32)nnc1SC(C)C`?
Cav3 T inh: -0.34

Results for Cn1cnc2cc(NS(=O)(=O)c3ccc(Br)cc3)ccc21 ?
CYP2C19 act: 0.1; CYP2C19 inhib: 93*; CYP2C9 inh: 69*; CYP2C9 act: 0.3

How did Cn1c2ccccc2c2c(C(=O)N3CCN(c4ccccn4)CC3)cn(C3CCCC3)c(=O)c21 do in these assays?
CYP2C19 act: 0.3; CYP2C19 inhib: 69*; CYP2C9 inh: 94*; CYP2C9 act: 0.1; Cav3 T inh: -3.2

How did N#Cc1c(NC(=O)c2ccc(-c3ccccc3[N+](=O)[O-])o2)sc2c1CCCC2 do in these assays?
CYP2C19 act: 0.5; CYP2C19 inhib: 50; CYP2C9 inh: 99*; CYP2C9 act: 0; Cav3 T inh: -0.38

What do the screens show for `O=C(CSc1nc2ccccc2o1)Nc1ccccc1`?
CYP2C19 act: 0.4; CYP2C19 inhib: 63*; CYP2C9 inh: 2; CYP2C9 act: 1; Cav3 T inh: -0.96

What do the screens show for `COC(=O)[C@H](C)NC(=O)NCc1ccccc1F`?
CYP2C19 act: 0.9; CYP2C19 inhib: 6; CYP2C9 inh: 10; CYP2C9 act: 0.9; Cav3 T inh: 0.045

How did O=S(=O)(Nc1nc2ccccc2nc1NCc1ccco1)c1ccccc1 do in these assays?
CYP2C19 act: 1.2; CYP2C19 inhib: -21; CYP2C9 inh: 98*; CYP2C9 act: 0; Cav3 T inh: -1.3

What do the screens show for `Cc1ccc(N2CC(C(=O)OCc3ccccc3)CC2=O)cc1` (centres undefined)?
CYP2C19 act: 0.7; CYP2C19 inhib: 30; CYP2C9 inh: 9; CYP2C9 act: 0.9; Cav3 T inh: -0.49

How did CSC(=NC#N)N1CCN(c2ccccc2)CC1 do in these assays?
CYP2C19 act: 0.5; CYP2C19 inhib: 51*; CYP2C9 inh: -4; CYP2C9 act: 1; Cav3 T inh: 0.25

How did CCOC(=O)C1=C2N(C)c3ccccc3N2CCC1=O do in these assays?
CYP2C19 act: 1.1; CYP2C19 inhib: -8; CYP2C9 inh: -10; CYP2C9 act: 1.1

What do the screens show for `Cn1c(=O)n(C)c2cc([N+](=O)[O-])c(N3CCN(C(=O)c4ccc(Cl)cc4)CC3)cc21`?
CYP2C19 act: 1; CYP2C19 inhib: 2; CYP2C9 inh: 27; CYP2C9 act: 0.7; Cav3 T inh: 0.91

What do the screens show for `O=C(NCc1cccnc1)C1CCCN(S(=O)(=O)c2ccc(Cl)cc2)C1` (centres undefined)?
CYP2C19 act: 0.1; CYP2C19 inhib: 85*; CYP2C9 inh: 77*; CYP2C9 act: 0.2; Cav3 T inh: 0.19

Results for CCOC(=O)c1ccc(NC(=O)CNC(=O)C2CCCCC2)cc1 ?
CYP2C19 act: 0.7; CYP2C19 inhib: 27; CYP2C9 inh: 54*; CYP2C9 act: 0.5; Cav3 T inh: 0.016

How did CCCNC(=O)C1=C(C)C(=O)OC12CCC(C)CC2 (centres undefined) do in these assays?
CYP2C19 act: 0.5; CYP2C19 inhib: 52*; CYP2C9 inh: 15; CYP2C9 act: 0.9; Cav3 T inh: 0.15

How did Cc1cccc(C(=O)N2CCN(c3ccc([N+](=O)[O-])c(NCc4ccco4)c3)CC2)c1 do in these assays?
CYP2C19 act: 0.2; CYP2C19 inhib: 78*; CYP2C9 inh: 78*; CYP2C9 act: 0.2; Cav3 T inh: -1.9

Results for COc1ccc(Oc2nc(C)nc3c2oc2ccccc23)cc1 ?
CYP2C19 act: 0.9; CYP2C19 inhib: 9; CYP2C9 inh: 3; CYP2C9 act: 1; Cav3 T inh: -2.2

How did Cc1cc(C)c(S(=O)(=O)N2CCN(CCO)CC2)c(C)c1 do in these assays?
CYP2C19 act: 0.6; CYP2C19 inhib: 43; CYP2C9 inh: -129; CYP2C9 act: 2.3*; Cav3 T inh: 0.0066

What do the screens show for `CC1C/C(=N\NC(=S)NCc2ccccc2)CC(C)(C)C1` (centres undefined)?
CYP2C19 act: 0.7; CYP2C19 inhib: 26; CYP2C9 inh: -8; CYP2C9 act: 1.1; Cav3 T inh: -4.4*

How did COc1cc(C2CC(=O)NC(SCC(=O)Nc3ccccc3C)=C2C#N)ccc1O (centres undefined) do in these assays?
CYP2C19 act: 0.6; CYP2C19 inhib: 41; CYP2C9 inh: -15; CYP2C9 act: 1.2; Cav3 T inh: 0.34

How did O=C(C1CCCCC1)N(Cc1nc2sc3c(c2c(=O)[nH]1)CCCC3)Cc1cccs1 do in these assays?
CYP2C19 act: 0.7; CYP2C19 inhib: 30; CYP2C9 inh: 62*; CYP2C9 act: 0.4; Cav3 T inh: -1.2

Results for O=C(c1cccc(S(=O)(=O)N2CCCC2)c1)N1CCN(c2ccccc2F)CC1 ?
CYP2C19 act: 0.1; CYP2C19 inhib: 93*; CYP2C9 inh: 80*; CYP2C9 act: 0.2; Cav3 T inh: 0.023

Results for COC(=O)c1cc(=O)n2c(-c3ccc(OC)cc3)csc2n1 ?
CYP2C19 act: 1.2; CYP2C19 inhib: -16; CYP2C9 inh: -12; CYP2C9 act: 1.1; Cav3 T inh: 0.67
